# Data: PMC7862700, “An all-to-all approach to the identification of sequence-specific readers for epigenetic DNA modifications on cytosine”
# Tests used:
# Assay in all cases: DAPPL (digital affinity profiling via proximity ligation, sequencing); 10 mM Tris-HCl pH 7.5, 50 mM NaCl, 1 mM DTT, 4% glycerol, room temperature, 30 min; GST-TFs on glutathione beads, 16-mer random dsDNA library, 0.1% formaldehyde crosslink after washing; high values mean tight binding
# Conditions in all cases: protein: recombinant; tags: N-terminal GST; dsDNA, one strand shown
# FLI1 = molecular target: T1, FLI1 (Homo sapiens, UniProt Q01543 1-452)
# T1 sequence: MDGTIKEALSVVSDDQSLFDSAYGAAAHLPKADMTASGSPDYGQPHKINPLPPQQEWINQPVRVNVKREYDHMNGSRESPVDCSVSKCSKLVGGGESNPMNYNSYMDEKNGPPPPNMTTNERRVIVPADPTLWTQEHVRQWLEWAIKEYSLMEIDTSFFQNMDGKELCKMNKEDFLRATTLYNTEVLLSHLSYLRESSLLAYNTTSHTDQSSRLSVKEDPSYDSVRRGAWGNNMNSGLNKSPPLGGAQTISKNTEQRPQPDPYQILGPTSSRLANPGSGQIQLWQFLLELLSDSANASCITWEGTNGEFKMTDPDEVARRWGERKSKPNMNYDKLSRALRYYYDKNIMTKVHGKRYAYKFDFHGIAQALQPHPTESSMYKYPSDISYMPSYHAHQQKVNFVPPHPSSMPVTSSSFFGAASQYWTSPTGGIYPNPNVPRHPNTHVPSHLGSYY
# How it was run: (§1)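 Binding signal is defined as a hexamer's read frequency for one factor over its frequency for the tag-only sample. To obtain reads, GST-fused human transcription factors were expressed in yeast, captured on glutathione beads, barcoded with DNA and pooled with that sample. Pools met 200 nmole of a 16-mer random double-stranded DNA library in Tris/NaCl/DTT/glycerol buffer for 30 min at room temperature before washing, 0.1% formaldehyde crosslinking, proximity ligation (BsaI/T4 ligase, 1 h, 37 °C), PCR and Illumina NextSeq500 sequencing.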
# ELK1 = molecular target: T2, ELK1 (Homo sapiens, UniProt P19419 1-428)
# T2 sequence: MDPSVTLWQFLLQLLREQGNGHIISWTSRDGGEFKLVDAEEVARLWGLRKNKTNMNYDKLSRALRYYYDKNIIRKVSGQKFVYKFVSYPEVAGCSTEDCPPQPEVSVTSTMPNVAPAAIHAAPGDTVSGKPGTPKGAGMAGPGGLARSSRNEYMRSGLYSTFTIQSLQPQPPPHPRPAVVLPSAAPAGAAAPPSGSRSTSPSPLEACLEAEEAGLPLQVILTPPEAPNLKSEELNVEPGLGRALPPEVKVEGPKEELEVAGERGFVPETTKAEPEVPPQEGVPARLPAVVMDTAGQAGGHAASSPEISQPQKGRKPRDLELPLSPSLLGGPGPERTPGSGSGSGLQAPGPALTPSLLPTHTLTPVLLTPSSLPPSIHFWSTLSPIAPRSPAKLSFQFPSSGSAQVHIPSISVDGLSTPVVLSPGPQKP
# How it was run: as §1
# ELF1 = ELF1 (Homo sapiens, UniProt P32519 1-619)
# Sequence of ELF1 (P32519 whole entry): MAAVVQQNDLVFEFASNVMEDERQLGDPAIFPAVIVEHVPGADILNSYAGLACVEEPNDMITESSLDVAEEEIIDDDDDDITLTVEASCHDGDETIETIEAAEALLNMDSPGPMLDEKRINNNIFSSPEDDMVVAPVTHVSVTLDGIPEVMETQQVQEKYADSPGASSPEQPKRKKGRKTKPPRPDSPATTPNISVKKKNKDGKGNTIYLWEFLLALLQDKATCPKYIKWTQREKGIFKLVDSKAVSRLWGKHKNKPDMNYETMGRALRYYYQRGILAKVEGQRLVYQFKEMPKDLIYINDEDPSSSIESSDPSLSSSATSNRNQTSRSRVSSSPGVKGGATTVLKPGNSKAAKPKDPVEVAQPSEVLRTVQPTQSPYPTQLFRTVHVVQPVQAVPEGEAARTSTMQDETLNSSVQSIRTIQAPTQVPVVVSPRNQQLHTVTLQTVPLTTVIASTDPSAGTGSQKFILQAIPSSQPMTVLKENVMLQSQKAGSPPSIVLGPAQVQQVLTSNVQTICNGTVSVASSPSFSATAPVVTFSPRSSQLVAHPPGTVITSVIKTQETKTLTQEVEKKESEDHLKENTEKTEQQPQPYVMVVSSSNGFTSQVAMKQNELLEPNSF
# How it was run: as §1
# ETV5 = ETV5 (Homo sapiens, UniProt P41161 1-510)
# Sequence of ETV5 (P41161 whole entry): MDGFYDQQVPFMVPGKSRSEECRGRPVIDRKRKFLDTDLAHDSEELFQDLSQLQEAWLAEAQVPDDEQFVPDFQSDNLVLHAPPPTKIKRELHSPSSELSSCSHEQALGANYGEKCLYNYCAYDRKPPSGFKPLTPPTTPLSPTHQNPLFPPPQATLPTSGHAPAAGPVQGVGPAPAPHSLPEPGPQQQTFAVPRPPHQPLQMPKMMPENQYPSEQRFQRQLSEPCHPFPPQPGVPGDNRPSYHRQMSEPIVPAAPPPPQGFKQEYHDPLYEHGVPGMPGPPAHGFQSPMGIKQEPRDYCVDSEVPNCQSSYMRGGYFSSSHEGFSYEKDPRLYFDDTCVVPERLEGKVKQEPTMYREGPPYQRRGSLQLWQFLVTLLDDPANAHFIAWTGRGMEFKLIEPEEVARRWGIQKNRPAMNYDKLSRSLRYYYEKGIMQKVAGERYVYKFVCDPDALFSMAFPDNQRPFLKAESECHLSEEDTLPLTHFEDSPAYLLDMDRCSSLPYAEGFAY
# How it was run: as §1
# SPIC = molecular target: T3, SPIC (Homo sapiens, UniProt Q8N5J4 1-248)
# T3 sequence: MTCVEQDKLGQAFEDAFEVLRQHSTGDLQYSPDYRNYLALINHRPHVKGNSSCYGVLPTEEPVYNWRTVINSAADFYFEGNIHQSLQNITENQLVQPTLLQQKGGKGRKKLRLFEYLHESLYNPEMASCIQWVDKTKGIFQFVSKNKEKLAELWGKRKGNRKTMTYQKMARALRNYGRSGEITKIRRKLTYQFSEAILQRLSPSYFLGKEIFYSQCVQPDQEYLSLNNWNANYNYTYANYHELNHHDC
# How it was run: as §1
# ETV1 = ETV1 (Homo sapiens, UniProt P50549 1-477)
# Sequence of ETV1 (P50549 whole entry): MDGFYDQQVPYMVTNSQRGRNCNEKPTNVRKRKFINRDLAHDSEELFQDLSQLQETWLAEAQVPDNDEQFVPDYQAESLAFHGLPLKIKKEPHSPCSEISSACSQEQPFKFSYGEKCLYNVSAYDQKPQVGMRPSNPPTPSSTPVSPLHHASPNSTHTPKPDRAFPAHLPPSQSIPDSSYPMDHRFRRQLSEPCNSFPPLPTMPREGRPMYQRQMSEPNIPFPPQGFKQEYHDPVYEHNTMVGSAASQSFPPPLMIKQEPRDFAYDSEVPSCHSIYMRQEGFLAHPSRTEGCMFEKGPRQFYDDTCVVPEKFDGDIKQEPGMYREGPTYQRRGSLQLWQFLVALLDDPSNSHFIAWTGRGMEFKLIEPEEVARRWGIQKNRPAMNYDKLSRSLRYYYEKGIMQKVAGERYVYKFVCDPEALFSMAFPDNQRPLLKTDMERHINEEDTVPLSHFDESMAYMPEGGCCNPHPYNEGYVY
# How it was run: as §1
# ETV3L = molecular target: T4, ETV3L (Homo sapiens, UniProt Q6ZN32 1-361)
# T4 sequence: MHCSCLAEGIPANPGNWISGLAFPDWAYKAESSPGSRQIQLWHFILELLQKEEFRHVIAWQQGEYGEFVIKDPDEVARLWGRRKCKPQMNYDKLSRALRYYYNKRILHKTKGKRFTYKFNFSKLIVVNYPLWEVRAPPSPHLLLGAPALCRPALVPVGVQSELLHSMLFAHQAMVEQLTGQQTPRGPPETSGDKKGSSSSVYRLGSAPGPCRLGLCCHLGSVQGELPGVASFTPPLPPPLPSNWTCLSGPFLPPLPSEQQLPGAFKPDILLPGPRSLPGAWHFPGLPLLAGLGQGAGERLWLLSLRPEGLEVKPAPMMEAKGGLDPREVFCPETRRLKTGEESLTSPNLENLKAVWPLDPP
# How it was run: as §1
# ETS2 = molecular target: T5, ETS2 (Homo sapiens, UniProt P15036 1-469)
# T5 sequence: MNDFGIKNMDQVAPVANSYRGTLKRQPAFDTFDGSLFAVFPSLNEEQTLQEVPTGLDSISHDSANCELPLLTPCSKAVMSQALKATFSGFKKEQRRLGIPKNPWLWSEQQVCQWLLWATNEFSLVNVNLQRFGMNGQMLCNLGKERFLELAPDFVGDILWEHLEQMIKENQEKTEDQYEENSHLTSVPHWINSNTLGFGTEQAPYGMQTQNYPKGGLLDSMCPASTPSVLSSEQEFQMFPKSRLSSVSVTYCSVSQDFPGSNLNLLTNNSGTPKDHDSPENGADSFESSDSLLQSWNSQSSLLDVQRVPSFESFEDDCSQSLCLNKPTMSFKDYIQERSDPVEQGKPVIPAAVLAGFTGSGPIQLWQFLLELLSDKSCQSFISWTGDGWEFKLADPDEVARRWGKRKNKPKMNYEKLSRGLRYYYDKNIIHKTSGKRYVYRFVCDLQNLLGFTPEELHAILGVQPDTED
# How it was run: as §1
# SPDEF = molecular target: T6, SPDEF (Homo sapiens, UniProt O95238 1-335)
# T6 sequence: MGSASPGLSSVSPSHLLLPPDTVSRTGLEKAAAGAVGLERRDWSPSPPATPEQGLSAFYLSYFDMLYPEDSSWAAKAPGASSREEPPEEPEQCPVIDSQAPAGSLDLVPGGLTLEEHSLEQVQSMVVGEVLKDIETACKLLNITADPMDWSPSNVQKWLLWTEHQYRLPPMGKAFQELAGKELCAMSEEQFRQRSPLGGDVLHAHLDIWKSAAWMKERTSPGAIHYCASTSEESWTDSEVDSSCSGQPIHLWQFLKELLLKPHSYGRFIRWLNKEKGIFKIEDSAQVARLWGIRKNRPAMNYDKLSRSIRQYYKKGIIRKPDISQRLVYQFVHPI
# How it was run: as §1
# ETV3 = molecular target: T7, ETV3 (Homo sapiens, UniProt P41162-2 1-143)
# T7 sequence: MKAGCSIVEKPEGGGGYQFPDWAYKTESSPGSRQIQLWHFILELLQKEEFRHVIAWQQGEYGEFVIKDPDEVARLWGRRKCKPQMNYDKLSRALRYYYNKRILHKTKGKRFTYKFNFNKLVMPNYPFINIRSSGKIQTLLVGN
# How it was run: as §1
sequence,measurement,setting,value
GTTGTA,binding signal,FLI1,"1.01 fold enrichment (6-mer frequency, TF over GST control)"
same,binding signal,ELK1,"1.07 fold enrichment (6-mer frequency, TF over GST control)"
same,binding signal,ELF1,"1.01 fold enrichment (6-mer frequency, TF over GST control)"
same,binding signal,ETV5,"1.08 fold enrichment (6-mer frequency, TF over GST control)"
same,binding signal,SPIC,"1.01 fold enrichment (6-mer frequency, TF over GST control)"
same,binding signal,ETV1,"1.01 fold enrichment (6-mer frequency, TF over GST control)"
same,binding signal,ETV3L,"1.07 fold enrichment (6-mer frequency, TF over GST control)"
same,binding signal,ETS2,"1.03 fold enrichment (6-mer frequency, TF over GST control)"
same,binding signal,SPDEF,"1.04 fold enrichment (6-mer frequency, TF over GST control)"
same,binding signal,ETV3,"1.01 fold enrichment (6-mer frequency, TF over GST control)"
